# Measured values: the supplement of paper PMC7411054
# How the values were obtained:
# Details in all cases: treatment time: 24 h
# A549-ACTB-RAB5A [1] = experiment: phenotypically active (imaging signature differs from DMSO and reproducible) at any of 0.3-9 uM (binary (1 = active, 0 = inactive)); higher = active
# In short: (§1)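 Phenotypic activity depended on meeting both a deviation and a reproducibility criterion. The fifteen gene-edited A549, HepG2 and WPMY1 reporter lines were treated at 0.3, 1, 3 or 9 µM for 24 h, four wells each, then imaged live with features normalised to solvent control wells. Deviation required ≥3 of 4 wells past the 95th percentile of control Euclidean distances, and reproducibility a median replicate Pearson correlation above the 95th percentile of non-replicates.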
# A549-CANX-COX4 = experiment: as above
# In short: as §1
# A549-GM130-SQSTM1 [2] = experiment: as above
# In short: as §1
# A549-TP53BP1-CLTA = experiment: as above
# In short: as §1
# A549-TUBA1B-RELA [3] = experiment: as above
# In short: as §1
# HepG2-ACTB-RAB5A = experiment: as above
# In short: as §1
# HepG2-CANX-COX4 [4] = experiment: as above
# In short: as §1
# HepG2-GM130-SQSTM1 = experiment: as above
# In short: as §1
# HepG2-TP53BP1-CLTA = experiment: as above
# In short: as §1
# HepG2-TUBA1B-RELA = experiment: as above
# In short: as §1
# WPMY1-ACTB-RAB5A [5] = experiment: as above
# In short: as §1
# WPMY1-CANX-COX4 = experiment: as above
# In short: as §1
# WPMY1-GM130-SQSTM1 = experiment: as above
# In short: as §1
# WPMY1-TP53BP1-CLTA = experiment: as above
# In short: as §1
# WPMY1-TUBA1B-RELA = experiment: as above
# In short: as §1
# A549-ACTB-RAB5A [6] = experiment: lowest phenotypically active concentration; higher = less potent
# In short: as §1
# A549-GM130-SQSTM1 [7] = experiment: as above
# In short: as §1
# A549-TUBA1B-RELA [8] = experiment: as above
# In short: as §1
# HepG2-CANX-COX4 [9] = experiment: as above
# In short: as §1
# WPMY1-ACTB-RAB5A [10] = experiment: as above
# In short: as §1
SMILES,phenotypically active (A549-ACTB-RAB5A [1]),phenotypically active (A549-CANX-COX4),phenotypically active (A549-GM130-SQSTM1 [2]),phenotypically active (A549-TP53BP1-CLTA),phenotypically active (A549-TUBA1B-RELA [3]),phenotypically active (HepG2-ACTB-RAB5A),phenotypically active (HepG2-CANX-COX4 [4]),phenotypically active (HepG2-GM130-SQSTM1),phenotypically active (HepG2-TP53BP1-CLTA),phenotypically active (HepG2-TUBA1B-RELA),phenotypically active (WPMY1-ACTB-RAB5A [5]),phenotypically active (WPMY1-CANX-COX4),phenotypically active (WPMY1-GM130-SQSTM1),phenotypically active (WPMY1-TP53BP1-CLTA),phenotypically active (WPMY1-TUBA1B-RELA),lowest phenotypically active concentration (A549-ACTB-RAB5A [6]) [µM],lowest phenotypically active concentration (A549-GM130-SQSTM1 [7]) [µM],lowest phenotypically active concentration (A549-TUBA1B-RELA [8]) [µM],lowest phenotypically active concentration (HepG2-CANX-COX4 [9]) [µM],lowest phenotypically active concentration (WPMY1-ACTB-RAB5A [10]) [µM]
CCN1C[C@]2(COC)CC[C@H](OC)[C@]34[C@@H]5C[C@H]6[C@H](OC)[C@@H]5[C@@]5(C[C@@H]6OC)OCO[C@@]5([C@H]13)[C@@H](O)[C@H]24 [Delcorine],0 (inactive),0 (inactive),0 (inactive),0 (inactive),0 (inactive),0 (inactive),0 (inactive),0 (inactive),0 (inactive),0 (inactive),0 (inactive),0 (inactive),0 (inactive),0 (inactive),0 (inactive),,,,,
CC[C@H]1CN2CCc3cc(OC)c(OC)cc3[C@@H]2C[C@@H]1C[C@H]1NCCc2cc(OC)c(OC)cc21 [emetine],1 (active),1 (active),1 (active),1 (active),1 (active),1 (active),1 (active),1 (active),1 (active),1 (active),1 (active),1 (active),1 (active),1 (active),1 (active),≤ 0.3,≤ 0.3,≤ 0.3,≤ 0.3,≤ 0.3
CN1C2CCC1CC(O)C2 (stereo unspecified) [Tropine],0 (inactive),0 (inactive),0 (inactive),0 (inactive),0 (inactive),0 (inactive),0 (inactive),0 (inactive),0 (inactive),0 (inactive),0 (inactive),0 (inactive),0 (inactive),0 (inactive),0 (inactive),,,,,
C[C@]12CC[C@H]3[C@@H](CC[C@]4(O)C[C@@H](O)CC[C@]34C=O)[C@@]1(O)CC[C@@H]2C1=CC(=O)OC1 [Strophanthidin],1 (active),1 (active),1 (active),1 (active),1 (active),1 (active),1 (active),1 (active),1 (active),1 (active),1 (active),1 (active),1 (active),1 (active),1 (active),≤ 0.3,≤ 0.3,≤ 0.3,1,≤ 0.3
CC(C)[C@H]1C(=O)O[C@@H]2CCN3CC=C(COC(=O)[C@](C)(O)[C@@]1(C)O)[C@H]23 [Trichodesmine],0 (inactive),0 (inactive),0 (inactive),0 (inactive),0 (inactive),0 (inactive),0 (inactive),0 (inactive),0 (inactive),0 (inactive),0 (inactive),0 (inactive),0 (inactive),0 (inactive),0 (inactive),,,,,
O=C1C[C@@H]2OCC=C3CN4CC[C@]56c7ccccc7N1[C@H]5[C@H]2[C@H]3C[C@H]46 [Strychnine],1 (active),0 (inactive),0 (inactive),0 (inactive),0 (inactive),0 (inactive),0 (inactive),0 (inactive),0 (inactive),0 (inactive),0 (inactive),0 (inactive),0 (inactive),0 (inactive),0 (inactive),9,,,,
C/C=C1\C[C@@H](C)[C@](O)(CO)C(=O)OCC2=CCN3CC[C@@H](OC1=O)[C@@H]23 [Retrorsine],0 (inactive),0 (inactive),0 (inactive),0 (inactive),0 (inactive),0 (inactive),0 (inactive),0 (inactive),0 (inactive),0 (inactive),0 (inactive),0 (inactive),0 (inactive),0 (inactive),0 (inactive),,,,,
COc1ccc2c(c1)[C@]13CCCC[C@@H]1[C@H](C2)N(C)CC3 [dextromethorphan],0 (inactive),0 (inactive),0 (inactive),0 (inactive),0 (inactive),0 (inactive),0 (inactive),0 (inactive),0 (inactive),0 (inactive),0 (inactive),0 (inactive),0 (inactive),0 (inactive),0 (inactive),,,,,
C=C[C@H]1C[N@@]2CC[C@H]1C[C@H]2[C@H](O)c1ccnc2ccccc12 [(-)-Cinchonidine],0 (inactive),0 (inactive),0 (inactive),0 (inactive),0 (inactive),0 (inactive),0 (inactive),0 (inactive),0 (inactive),0 (inactive),0 (inactive),0 (inactive),0 (inactive),0 (inactive),0 (inactive),,,,,
Cc1cc2c(C(C)C)c(O)c(O)c(C=O)c2c(O)c1-c1c(C)cc2c(C(C)C)c(O)c(O)c(C=O)c2c1O [gossypol],1 (active),1 (active),1 (active),1 (active),1 (active),1 (active),1 (active),1 (active),1 (active),1 (active),1 (active),1 (active),1 (active),1 (active),1 (active),3,3,9,9,9
